Measured values published in PubChem BioAssay (NCATS).
Records with an inconclusive call do not appear. Calls of active or inactive are those of the source. Calls come from the whole dose curve; as a rule, active = well fitted inhibition curve with a large enough effect; inconclusive = small, poorly fitted or top-dose-only effect; inactive = flat fitted curve, though single readings scatter.

What was measured:
Experiment in all cases: qHTS profiling for inhibitors of Plasmodium falciparum proliferation (AID 504749); note: nearly all actives have a fitted effect of over 60% in size
Conditions in all cases: P. falciparum in erythrocytes, SYBR Green DNA, 72 h; series mostly up to 28.7 µM
ATS95 = test system: ATS95
How it was run: (§1)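 Quantitative HTS: compounds pinned into medium, infected erythrocytes added (0.3% parasitemia, 2.5% hematocrit), 72 h culture at 37 C under 5% CO2. Saponin/Triton lysis with SYBR Green I, overnight RT, then fluorescence read.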

C2A = test system: C2A
How it was run: as §1

CP185 = test system: CP185
How it was run: as §1

AA1029 = test system: AA1029
How it was run: as §1

AS120 = test system: AS120
How it was run: as §1

ATS189 = test system: ATS189
How it was run: as §1

CP192 = test system: CP192
How it was run: as §1

CP194 = test system: CP194
How it was run: as §1

CP201 = test system: CP201
How it was run: as §1

CP191 = test system: CP191
How it was run: as §1

Measured: Potency
Potency is the fitted concentration of half-maximal effect.

COC(C)(C)CCCC(C)C/C=C/C(C)=C/C(=O)OC(C)C (stereo not given)
inactive: ATS95 | C2A | CP185

c1ccc(C2(c3ccccc3)CC2C2=NCCN2)cc1 (stereo not given)
not listed: CP191
inactive: all other assays above

CCCCCCCCCCCCCCCC[N+](C)(C)C
active: AS120 11.2 µM | C2A 8.91 µM

CCCCc1ccc(C(=O)O)nc1
inactive: all assays above

CN(C)[C@@H]1C(=O)C(C(N)=O)=C(O)[C@@]2(O)C(=O)C3=C(O)c4c(O)cccc4[C@@](C)(O)[C@H]3[C@H](O)[C@@H]12
not listed: ATS95 | C2A | AS120
inactive: all other assays above

CN1C2CCC1CC(OC(=O)c1cc(Cl)cc(Cl)c1)C2 (stereo not given)
inactive: all assays above

C=CCN1CC[C@]23CCCCC2[C@H]1Cc1ccc(O)cc13 (stereo not given in full)
inactive: all assays above

C[C@]12CCC(=O)C(O)=C1CC[C@@H]1[C@H]3CCC(=O)[C@@]3(C)CC[C@@H]12
inactive: AS120 | CP191 | CP192 | CP194 | CP201

CC(=O)OCC1=C(C(=O)O)N2C(=O)[C@@H](N)[C@@H]2SC1
inactive: CP192 | CP194 | CP201

O=C(O)COc1ccccc1
inactive: all assays above

Cc1ccc(Cl)c(O)c1
inactive: all assays above

C1CCC(NC2CCCCC2)CC1
inactive: all assays above

CN[C@@H]1C[C@@H](c2ccc(Cl)c(Cl)c2)c2ccccc21
inactive: ATS189 | C2A | CP191 | CP192 | CP201

CCCN1CCC[C@H](c2cccc(O)c2)C1
inactive: all assays above

COC(=O)c1cncn1C(C)c1ccccc1 (stereo not given)
inactive: CP192 | CP194 | CP201

COC(=O)[C@@H](N)CCCN=C(N)N[N+](=O)[O-]
inactive: all assays above

NC(=O)CN1CC(O)CC1=O (stereo not given)
inactive: all assays above

Cc1cc(O)ccc1Cl
inactive: all assays above

CCCCCCCCCC(CC)c1ccc(S(=O)(=O)O)cc1 (stereo not given)
inactive: all assays above

NC1=NC(=O)N2CC12 (stereo not given)
inactive: ATS189 | ATS95 | CP191 | CP192 | CP201

O=C(O)C(Cl)Cl
inactive: all assays above

C#CC1(O)CCC2C3CCC4=CC(=O)CCC4(C)C3CCC21C (stereo not given)
inactive: all assays above

CC(C)NC(C)Cc1ccc(I)cc1 (stereo not given)
inactive: all assays above

CC(=O)[O][Hg][c]1ccccc1
active: AA1029 4.47 µM | AS120 3.98 µM | ATS189 11.2 µM | ATS95 4.47 µM | CP185 5.01 µM | CP191 8.91 µM | CP192 9.53 µM | CP194 9.53 µM

CC[N+]1(CCOC(=O)C(O)(c2ccccc2)c2ccccc2)CCCCC1
not listed: CP185 | AA1029
inactive: all other assays above

O=[N+]([O-])c1ccc([As](=O)(O)O)cc1
active: AA1029 3.98 µM | AS120 7.94 µM | ATS189 7.08 µM | ATS95 11.2 µM | CP185 8.91 µM | CP191 6.31 µM | CP194 13.5 µM
